The results in this text go back to PubChem BioAssay.

Where “and” joins values, the source holds several entries; their conditions need not be identical. Equal values may be shown once. Calls of active or inactive are those of the source.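 The calls were made as follows, unless noted: active = mean z-score across replicates of 1.96 or higher in either the MELAS or the Rieske mutant cell line; inactive = the rest.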

The nature of the first experiment: viability loss with induced miR-34 in A549 – imaging, A549 dox-inducible miR-34, nuclei and caspase counts, primary screen (AID 1347080). As to conditions: A549 miR-34 inducible, Hoechst nuclei count, 48 h; measured here: total cells without miR-34 induction.
Consider `Cc1c(-c2cnccn2)ssc1=S`, for which the cell count was found to be 10300.

As to `CC(NCCc1ccc(O)cc1)C(O)c1ccc(O)cc1` (stereo unspecified), the cell count stood at 12600.

For `OC[C@@H](O)[C@@H](O)[C@H](O)[C@@H](O)CO`, the cell count was determined as 12200.

Consider `CC1CC2C3CCC4=CC(=O)C=C[C@]4(C)[C@@]3(F)[C@@H](O)C[C@]2(C)[C@@]1(O)C(=O)CO` (stereo partly specified), for which the cell count stood at 7990.

Regarding `N#C[C@@H]1C[C@@H]2C[C@@H]2N1C(=O)[C@@H](N)C12CC3CC(CC(O)(C3)C1)C2`, the cell count came out at 9840.

On to `CC(C)(CO)[C@@H](O)C(=O)NCCC(=O)O`, for which the cell count was 10700 and 13800 and 10800.

Regarding `C[C@]12C=CC(=O)C=C1CCC1C2[C@@H](O)C[C@@]2(C)C1CC[C@]2(O)C(=O)COP(=O)(O)O` (stereo partly specified), the cell count was found to be 7150.

As for `CN(C)CC[C@H](c1ccc(Cl)cc1)c1ccccn1`, the cell count was found to be 12500.

The compound `CC(C)OC(=O)CCC/C=C\C[C@@H]1[C@@H](/C=C/C(O)COc2cccc(C(F)(F)F)c2)[C@H](O)C[C@@H]1O` (stereo partly specified) came in with a cell count of 10100.

In the case of `OC(c1cc(C(F)(F)F)nc2c(C(F)(F)F)cccc12)C1CCCCN1` (stereo unspecified), the cell count is 4250 and 12100.

`CN1C(C(=O)Nc2ccccn2)=C(O)c2sc(Cl)cc2S1(=O)=O`: the cell count is 9980 and 8730.

As for `Nc1nc(N)c2nc(CNc3ccc(C(=O)NC(CCC(=O)O)C(=O)O)cc3)cnc2n1` (stereo unspecified), the cell count is 2230.

`COC(=O)/C=C/C(=O)OC`: the cell count was found to be 7740.

Turning to `Cc1cc2nc3c(=O)[nH]c(=O)nc-3n(CC(O)C(O)C(O)CO)c2cc1C` (stereo unspecified), the cell count stood at 13100.

Consider `CN[C@@H]1[C@H](O[C@H]2[C@H](O[C@@H]3[C@@H](O)[C@H](O)[C@@H](N=C(N)N)[C@H](O)[C@H]3N=C(N)N)O[C@@H](C)[C@]2(O)C=O)O[C@@H](CO)[C@H](O)[C@H]1O`, for which the cell count was 8360 and 10400.

`CCCCS(=N)(=O)CCC(N)C(=O)O` (stereo unspecified) registered a cell count of 9650.

`CC12CCC3c4ccc(O)cc4CCC3C1C[C@H](O)[C@@H]2O` (stereo partly specified) showed a cell count of 8350.

For `Cc1coc2c1C(=O)C(=O)c1c-2ccc2c1CCCC2(C)C`, the cell count is 800 and 1570 and 1300.

As for `Nc1nc(F)nc2c1ncn2[C@@H]1O[C@H](COP(=O)(O)O)[C@@H](O)[C@@H]1O`, the cell count came out at 1470.

For `CC[C@]1(O)CC2CN(CCc3c([nH]c4ccccc34)[C@@](C(=O)OC)(c3cc4c(cc3OC)N(C)[C@H]3[C@@](O)(C(=O)OC)[C@H](OC(C)=O)[C@]5(CC)C=CCN6CC[C@]43[C@@H]65)C2)C1` (stereo partly specified), the cell count was 1530 and 1860.

In the case of `CC1=C(C(=O)O)N2C(=O)[C@@H](NC(=O)C(N)c3ccccc3)[C@H]2SC1` (stereo partly specified), the cell count was 9800 and 13300.

In the case of `C=CC[C@@H]1/C=C(\C)C[C@H](C)C[C@H](OC)[C@H]2O[C@@](O)(C(=O)C(=O)N3CCCC[C@H]3C(=O)O[C@H](/C(C)=C/[C@@H]3CC[C@@H](O)[C@H](OC)C3)[C@H](C)[C@@H](O)CC1=O)[C@H](C)C[C@@H]2OC`, the cell count is 4240 and 9860.

Compound `CC(C)(CO)C(O)C(=O)NCCC(=O)NCCSSCCNC(=O)CCNC(=O)C(O)C(C)(C)CO` (stereo unspecified) came in with a cell count of 8840.

For the compound `N#CC(c1ccc(Cl)cc1)c1c(Cl)cc(-n2ncc(=O)[nH]c2=O)cc1Cl` (stereo unspecified), the cell count is 8480 and 10000.

`Cc1cc(=O)c(C(=O)N[C@@H](C(=O)N[C@@H]2C(=O)N3C(C(=O)O)=C(CSc4nnnn4C)CSC23)c2ccc(O)cc2)c[nH]1` (stereo partly specified) yielded a cell count of 9610.

Regarding `COc1ccc(C2Sc3ccccc3N(CCN(C)C)C(=O)C2OC(C)=O)cc1` (stereo unspecified), the cell count was 8320 and 13000.

In the case of `COc1ccc2nc3cc(Cl)ccc3c(Nc3cc(CN4CCCC4)c(O)c(CN4CCCC4)c3)c2n1`, the cell count came out at 2290.

In turn, `C[C@]12CCC3c4ccc(O)cc4CCC3C1CCC2=O` (stereo partly specified) gave a cell count of 10300.

The next experiment in a line: chitosan synthesis blockers in C. neoformans – flow cytometry, Cibacron Brilliant Red staining (AID 1347148; call rule not given here;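 also: compound exposure lasted three days at 37 degrees C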). Conditions: Cryptococcus neoformans chitosan, stronger effect = lower value; at 10 µM unless noted.
Consider `Cc1coc2c1C(=O)C(=O)c1c-2ccc2c1CCCC2(C)C`, for which the fold fluorescence was 3.12 [at 169.9 µM] (inactive).

As for `CC[C@@]1(O)C(=O)OCc2c1cc1n(c2=O)Cc2cc3cc(O)ccc3nc2-1`, the fold fluorescence is 7.95 [at 137.2 µM] (inactive).

Consider `CC(C)NC[C@H](O)COc1cccc2ccccc12`, for which the fold fluorescence is 1.64 [at 192.8 µM] (inactive).

Another experiment can be described thus: blockers of cellular phospholipid synthesis – cell-based, LOPAC library, screen 4, primary screen (AID 1347384; call rule not given here). As to conditions: animal cells, phospholipid biosynthesis inhibition screen; at 10 µM.
For `CC1CC2C3CCC4=CC(=O)C=C[C@]4(C)[C@@]3(F)[C@@H](O)C[C@]2(C)[C@@]1(O)C(=O)CO` (stereo partly specified), the call was inactive.

Consider `Nc1nc(N)c2nc(CNc3ccc(C(=O)NC(CCC(=O)O)C(=O)O)cc3)cnc2n1` (stereo unspecified), for which the compound was classed as inactive.

In the case of `CCCCS(=N)(=O)CCC(N)C(=O)O` (stereo unspecified), the call was inactive.

Take `CC1=C(C(=O)O)N2C(=O)[C@@H](NC(=O)C(N)c3ccccc3)[C@H]2SC1` (stereo partly specified): the result was inactive.

For `CC(C)NC[C@H](O)COc1cccc2ccccc12`, the call was inactive.

The nature of the next experiment: MELAS cybrid and Rieske KO viability enhancers – cell-based, MELAS cybrids, Rieske KO mouse fibroblasts, CellTiter-Glo, primary screen (AID 1508586).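 Also: z relative to plate mean and SD of compound and empty wells.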 As to conditions: MELAS cybrid survival, low glucose, CellTiter-Glo 48 h; stronger effect = higher value. (In ATP-based viability assays light output follows the ATP content of the culture.)
Turning to `Cc1c(-c2cnccn2)ssc1=S`, the z-score was 0.683 (inactive).

Take `CC(C)(CO)[C@@H](O)C(=O)NCCC(=O)O`: the z-score is -0.406 (inactive) and -0.744 (inactive).

On to `OC(c1cc(C(F)(F)F)nc2c(C(F)(F)F)cccc12)C1CCCCN1` (stereo unspecified), for which the z-score is -2.19 (inactive).

With `CN1C(C(=O)Nc2ccccn2)=C(O)c2sc(Cl)cc2S1(=O)=O`, the z-score was -0.192 (inactive).

Regarding `CN[C@@H]1[C@H](O[C@H]2[C@H](O[C@@H]3[C@@H](O)[C@H](O)[C@@H](N=C(N)N)[C@H](O)[C@H]3N=C(N)N)O[C@@H](C)[C@]2(O)C=O)O[C@@H](CO)[C@H](O)[C@H]1O`, the z-score is -0.628 (inactive) and -0.564 (inactive).

Consider `Cc1coc2c1C(=O)C(=O)c1c-2ccc2c1CCCC2(C)C`, for which the z-score is 0.593 (inactive) and 0.0182 (inactive).

`CC[C@]1(O)CC2CN(CCc3c([nH]c4ccccc34)[C@@](C(=O)OC)(c3cc4c(cc3OC)N(C)[C@H]3[C@@](O)(C(=O)OC)[C@H](OC(C)=O)[C@]5(CC)C=CCN6CC[C@]43[C@@H]65)C2)C1` (stereo partly specified): the z-score is -2.11 (inactive).

Consider `N#CC(c1ccc(Cl)cc1)c1c(Cl)cc(-n2ncc(=O)[nH]c2=O)cc1Cl` (stereo unspecified), for which the z-score is -0.404 (inactive) and -1.37 (inactive) and -0.711 (inactive).

With `CC(C)NC[C@H](O)COc1cccc2ccccc12`, the z-score is -0.245 (inactive).

For the compound `COc1ccc(C2Sc3ccccc3N(CCN(C)C)C(=O)C2OC(C)=O)cc1` (stereo unspecified), the z-score was -0.332 (inactive).
